Of roughly 8,800 targets only a part is listed; those with a hit were picked by preference. About 0.5% of all pairs of compound and target were hits. A number with no mark means an inactive call.
Assays:
Assay in all cases: log2 fold change, soluble protein after heating vs DMSO (PISA); higher = thermal stabilisation; K562 lysate, 10 uM; active = over 0.2 and 3.5 SD of the protein, either way, in both replicates (recomputed)
[1] = compound: CCCS(=O)(=O)Nc1ccc(F)c(C(=O)c2c[nH]c3ncc(-c4ccc(Cl)cc4)cc23)c1F [vemurafenib]
Procedure, shortened: (§1)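 Values give the log-two fold change in thermal stability against solvent controls, from duplicates. Crude K562 extract at 1 mg/mL protein, made by dounce homogenisation in PBS pH 7.4 with 1 mM MgCl2, was treated with 10 μM compound for 30 min. After 3 min heating across 48°C-58°C, aliquots were pooled, adjusted to 0.5% NP-40 at 4°C and centrifuged at 21,000xg for 90 min. The supernatant was measured by TMTpro 16plex LC-MS/MS with channel sums equalised.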

[2] = compound: CCCS(=O)(=O)Nc1ccc(F)c(C(=O)c2c[nH]c3ncc(Cl)cc23)c1F
Procedure, shortened: as §1

[3] = compound: CCN(CCCOc1ccc2c(Nc3cc(CC(=O)Nc4cccc(F)c4)[nH]n3)ncnc2c1)CCOP(=O)(O)O [barasertib]
Procedure, shortened: as §1

[4] = compound: CC[C@@H]1C(=O)N(C)c2cnc(Nc3ccc(C(=O)NC4CCN(C)CC4)cc3OC)nc2N1C1CCCC1
Procedure, shortened: as §1

[5] = compound: CC[C@@H]1C(=O)N(C)c2cnc(Nc3ccc(C(=O)N[C@H]4CC[C@H](N5CCN(CC6CC6)CC5)CC4)cc3OC)nc2N1C(C)C [volasertib]
Procedure, shortened: as §1

[6] = compound: CCn1c(C(=O)N(C2CC2)C2CC2)cc2c3c(ncn3C)c(Nc3cc(C)n(C)n3)nc21
Procedure, shortened: as §1

[7] = compound: CCn1cc(-c2ccnc3[nH]c(-c4cccc(CN(C)C)c4)cc23)c(-c2ccc(NC(=O)N(C)C)cc2)n1
Procedure, shortened: as §1

[8] = compound: CN1CCC(CNc2ccc3ncc(-c4cccc(OC(F)(F)F)c4)n3n2)CC1
Procedure, shortened: as §1

[9] = compound: CN1CCN(c2nc(C3=C(c4c[nH]c5ccccc45)C(=O)NC3=O)c3ccccc3n2)CC1 [sotrastaurin]
Procedure, shortened: as §1

[10] = compound: CN1CCN(CCOc2cc(OC3CCOCC3)c3c(Nc4c(Cl)ccc5c4OCO5)ncnc3c2)CC1 [saracatinib]
Procedure, shortened: as §1

Chain of UniProt O14810 (O14810 whole entry, looked up): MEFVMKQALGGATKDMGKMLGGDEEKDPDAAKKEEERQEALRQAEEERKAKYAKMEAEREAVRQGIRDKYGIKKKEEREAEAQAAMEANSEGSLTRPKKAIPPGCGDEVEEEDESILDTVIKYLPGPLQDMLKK
Chain of UniProt Q9Y600 (Q9Y600 whole entry, looked up): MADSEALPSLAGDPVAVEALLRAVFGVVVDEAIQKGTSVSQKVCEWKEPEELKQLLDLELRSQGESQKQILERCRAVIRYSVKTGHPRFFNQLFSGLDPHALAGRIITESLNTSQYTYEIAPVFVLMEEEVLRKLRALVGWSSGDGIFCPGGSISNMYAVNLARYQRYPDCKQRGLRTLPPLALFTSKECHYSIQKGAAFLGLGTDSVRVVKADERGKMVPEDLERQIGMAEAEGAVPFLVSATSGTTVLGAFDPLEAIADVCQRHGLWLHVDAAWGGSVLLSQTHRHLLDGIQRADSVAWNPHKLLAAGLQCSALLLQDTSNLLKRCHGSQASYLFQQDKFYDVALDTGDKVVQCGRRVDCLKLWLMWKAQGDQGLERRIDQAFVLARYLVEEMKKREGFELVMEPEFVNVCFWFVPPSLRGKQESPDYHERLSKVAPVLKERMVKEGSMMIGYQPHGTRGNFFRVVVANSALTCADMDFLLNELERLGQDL
Chain of UniProt P53355 (P53355 whole entry, looked up): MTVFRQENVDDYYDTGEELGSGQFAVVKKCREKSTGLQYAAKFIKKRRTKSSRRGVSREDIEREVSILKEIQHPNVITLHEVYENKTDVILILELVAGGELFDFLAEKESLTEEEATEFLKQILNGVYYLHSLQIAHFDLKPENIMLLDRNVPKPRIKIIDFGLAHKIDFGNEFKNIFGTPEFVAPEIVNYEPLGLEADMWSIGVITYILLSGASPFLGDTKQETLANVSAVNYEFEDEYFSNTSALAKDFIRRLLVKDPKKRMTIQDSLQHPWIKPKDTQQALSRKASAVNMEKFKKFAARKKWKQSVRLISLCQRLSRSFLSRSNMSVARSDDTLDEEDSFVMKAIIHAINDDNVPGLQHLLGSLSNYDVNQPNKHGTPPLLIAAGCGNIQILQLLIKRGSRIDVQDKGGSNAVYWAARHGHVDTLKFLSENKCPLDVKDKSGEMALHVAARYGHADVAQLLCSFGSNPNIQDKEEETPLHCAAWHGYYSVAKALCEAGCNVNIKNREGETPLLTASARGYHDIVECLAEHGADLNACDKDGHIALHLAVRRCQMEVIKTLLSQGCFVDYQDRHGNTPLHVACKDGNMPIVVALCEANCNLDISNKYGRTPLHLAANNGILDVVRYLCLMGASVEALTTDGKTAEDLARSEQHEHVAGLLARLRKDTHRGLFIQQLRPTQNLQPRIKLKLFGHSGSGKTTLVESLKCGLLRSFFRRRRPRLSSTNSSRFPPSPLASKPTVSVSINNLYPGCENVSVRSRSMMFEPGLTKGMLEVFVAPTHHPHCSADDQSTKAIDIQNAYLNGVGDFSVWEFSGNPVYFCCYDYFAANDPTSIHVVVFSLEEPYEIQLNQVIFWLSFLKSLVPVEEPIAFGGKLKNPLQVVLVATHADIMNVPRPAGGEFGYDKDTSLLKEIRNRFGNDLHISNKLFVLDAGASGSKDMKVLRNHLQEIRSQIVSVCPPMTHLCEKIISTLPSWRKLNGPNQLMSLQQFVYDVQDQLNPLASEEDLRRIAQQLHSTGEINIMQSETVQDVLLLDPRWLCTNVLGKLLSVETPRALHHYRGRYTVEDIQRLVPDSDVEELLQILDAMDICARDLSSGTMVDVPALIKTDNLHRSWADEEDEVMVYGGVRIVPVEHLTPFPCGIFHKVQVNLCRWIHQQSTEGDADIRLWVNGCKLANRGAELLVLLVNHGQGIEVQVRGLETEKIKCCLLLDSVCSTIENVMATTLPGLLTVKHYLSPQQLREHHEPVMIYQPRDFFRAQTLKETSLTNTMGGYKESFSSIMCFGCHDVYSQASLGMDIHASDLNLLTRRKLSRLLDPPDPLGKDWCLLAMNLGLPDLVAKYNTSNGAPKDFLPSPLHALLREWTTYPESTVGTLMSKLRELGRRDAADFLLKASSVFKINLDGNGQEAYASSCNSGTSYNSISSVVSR
Chain of UniProt Q96EP1 (Q96EP1 whole entry, looked up): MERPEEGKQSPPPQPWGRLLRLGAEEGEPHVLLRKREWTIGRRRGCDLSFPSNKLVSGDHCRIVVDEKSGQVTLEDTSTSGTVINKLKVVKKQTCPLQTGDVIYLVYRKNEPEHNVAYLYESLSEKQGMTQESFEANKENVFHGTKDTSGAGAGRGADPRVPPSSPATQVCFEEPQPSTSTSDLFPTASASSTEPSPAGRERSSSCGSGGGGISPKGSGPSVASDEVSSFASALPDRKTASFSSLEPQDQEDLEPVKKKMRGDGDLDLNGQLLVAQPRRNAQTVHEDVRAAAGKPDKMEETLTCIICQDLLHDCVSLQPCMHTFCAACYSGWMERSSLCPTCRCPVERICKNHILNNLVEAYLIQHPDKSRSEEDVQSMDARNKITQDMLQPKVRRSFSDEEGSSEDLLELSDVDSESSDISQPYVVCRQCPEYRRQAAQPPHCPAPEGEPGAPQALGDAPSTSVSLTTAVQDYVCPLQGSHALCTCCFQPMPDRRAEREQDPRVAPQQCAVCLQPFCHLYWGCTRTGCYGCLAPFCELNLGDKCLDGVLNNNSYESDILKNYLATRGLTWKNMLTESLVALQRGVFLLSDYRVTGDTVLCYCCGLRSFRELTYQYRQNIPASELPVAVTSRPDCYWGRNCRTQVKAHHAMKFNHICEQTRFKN
Chain of UniProt O60610 (O60610 whole entry, looked up): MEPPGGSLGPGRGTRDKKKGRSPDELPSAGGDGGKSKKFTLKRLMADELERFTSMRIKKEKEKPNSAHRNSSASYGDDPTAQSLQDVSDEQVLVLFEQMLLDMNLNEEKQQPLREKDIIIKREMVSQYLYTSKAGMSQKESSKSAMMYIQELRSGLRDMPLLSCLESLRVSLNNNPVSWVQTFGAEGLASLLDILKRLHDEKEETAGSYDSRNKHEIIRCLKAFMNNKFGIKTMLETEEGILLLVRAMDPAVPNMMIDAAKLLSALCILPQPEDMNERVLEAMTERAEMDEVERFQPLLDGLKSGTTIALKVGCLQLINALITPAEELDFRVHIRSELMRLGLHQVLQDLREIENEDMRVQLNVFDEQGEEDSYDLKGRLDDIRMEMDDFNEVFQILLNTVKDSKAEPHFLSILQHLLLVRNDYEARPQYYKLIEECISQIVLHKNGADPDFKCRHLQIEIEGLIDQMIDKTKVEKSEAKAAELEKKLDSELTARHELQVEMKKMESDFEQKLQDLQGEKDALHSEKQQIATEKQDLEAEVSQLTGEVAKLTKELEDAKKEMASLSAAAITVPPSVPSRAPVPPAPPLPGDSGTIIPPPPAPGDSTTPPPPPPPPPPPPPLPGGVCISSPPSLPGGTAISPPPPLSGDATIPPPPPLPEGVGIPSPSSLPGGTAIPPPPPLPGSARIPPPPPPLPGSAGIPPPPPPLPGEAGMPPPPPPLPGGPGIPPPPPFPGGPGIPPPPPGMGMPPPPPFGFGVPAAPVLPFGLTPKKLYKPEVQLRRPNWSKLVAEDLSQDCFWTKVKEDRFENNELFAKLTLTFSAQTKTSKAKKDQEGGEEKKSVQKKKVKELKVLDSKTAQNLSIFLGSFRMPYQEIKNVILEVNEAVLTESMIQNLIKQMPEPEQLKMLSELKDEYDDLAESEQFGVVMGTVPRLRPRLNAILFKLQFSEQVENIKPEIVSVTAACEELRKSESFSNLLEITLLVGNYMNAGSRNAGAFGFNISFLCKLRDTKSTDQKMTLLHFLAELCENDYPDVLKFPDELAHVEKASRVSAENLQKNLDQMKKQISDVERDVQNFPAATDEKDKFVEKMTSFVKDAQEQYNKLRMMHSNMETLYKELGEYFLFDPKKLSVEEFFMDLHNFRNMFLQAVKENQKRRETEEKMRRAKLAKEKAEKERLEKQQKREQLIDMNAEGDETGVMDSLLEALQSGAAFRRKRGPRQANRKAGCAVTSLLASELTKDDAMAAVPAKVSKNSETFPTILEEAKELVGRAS
Chain of UniProt Q7L7V1 (Q7L7V1 whole entry, looked up): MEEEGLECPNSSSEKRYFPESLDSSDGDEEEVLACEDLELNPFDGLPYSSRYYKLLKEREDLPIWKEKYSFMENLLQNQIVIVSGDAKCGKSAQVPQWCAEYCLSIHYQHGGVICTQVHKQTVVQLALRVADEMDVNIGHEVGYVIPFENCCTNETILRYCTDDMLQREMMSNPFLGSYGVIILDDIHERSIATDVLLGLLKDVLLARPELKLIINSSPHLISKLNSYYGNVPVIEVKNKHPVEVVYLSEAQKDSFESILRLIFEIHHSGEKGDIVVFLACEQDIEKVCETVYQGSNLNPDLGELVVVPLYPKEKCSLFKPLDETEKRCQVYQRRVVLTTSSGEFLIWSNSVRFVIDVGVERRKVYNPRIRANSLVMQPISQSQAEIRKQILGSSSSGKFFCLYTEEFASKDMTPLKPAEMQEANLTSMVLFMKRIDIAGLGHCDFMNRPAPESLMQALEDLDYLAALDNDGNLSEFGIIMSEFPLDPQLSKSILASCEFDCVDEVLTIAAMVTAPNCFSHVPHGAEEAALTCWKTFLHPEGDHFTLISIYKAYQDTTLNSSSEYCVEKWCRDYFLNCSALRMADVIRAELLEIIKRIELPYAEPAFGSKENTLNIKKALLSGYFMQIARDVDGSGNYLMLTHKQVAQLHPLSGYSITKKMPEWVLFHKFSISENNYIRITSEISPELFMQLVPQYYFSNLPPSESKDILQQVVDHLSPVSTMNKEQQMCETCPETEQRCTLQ
Chain of UniProt O94760 (O94760 whole entry, looked up): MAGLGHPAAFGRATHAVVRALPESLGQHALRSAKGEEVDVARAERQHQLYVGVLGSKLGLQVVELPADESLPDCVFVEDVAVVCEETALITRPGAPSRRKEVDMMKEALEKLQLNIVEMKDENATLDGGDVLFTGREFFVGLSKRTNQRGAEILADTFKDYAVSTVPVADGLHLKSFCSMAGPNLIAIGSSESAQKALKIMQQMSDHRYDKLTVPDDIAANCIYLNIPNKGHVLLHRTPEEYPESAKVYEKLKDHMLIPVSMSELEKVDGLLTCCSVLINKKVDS

Target | log2 fold change [1] | log2 fold change [2] | log2 fold change [3] | log2 fold change [4] | log2 fold change [5] | log2 fold change [6] | log2 fold change [7] | log2 fold change [8] | log2 fold change [9] | log2 fold change [10]
CNTN4 (UniProt Q8IWV2) | 0.237 | 0.12 | 0.03 | 0.295 | 0.024 | -0.326 | -0.474 | 0.128 | -0.076 | 
DIAPH1 (UniProt O60610) | -0.002 | -0.007 | 0.006 | -0.001 | -0.002 | 0.009 | 0.091 | -0.042 | -0.001 | -0.006
DLG3 isoform 2 (UniProt Q92796) | 0.109 | 0.005 | 0.047 | -0.128 | -0.006 | -0.057 | -0.14 | 0.038 | 0.043 | 0.004
DARS (UniProt P14868) | 0.02 | 0.021 | 0.021 | -0.099 | -0.043 | 0.062 | 0.026 | -0.012 | 0.011 | 0.018
CNIH4 (UniProt Q9P003) | 0.217 | 0.064 | 0.585 | 0.051 | -0.077 | -0.19 |  |  | 0.066 | 0.021
CNNM2 (UniProt Q9H8M5) | 0.025 | 0.024 |  | 0 | -0.043 | -0.091 | -0.059 | 0.036 | 0.091 | -0.039
DNM2 (UniProt P50570) | 0.002 | 0.005 | 0.037 | -0.024 | -0.043 | 0.029 | -0.012 | 0.013 | 0.001 | 0.016
CSNK1D (UniProt P48730) | -0.04 | -0.044 | -0.092 |  | -0.191 | 0.025 |  | 0.255 | 0.058 | -0.039
CNOT4 isoform 6 (UniProt O95628) | -0.052 | 0.008 | -0.014 | 0.057 | 0.009 | 0.108 | -0.053 | 0 | -0.005 | 0.057
DDB2 (UniProt Q92466) | -0.073 | 0.001 | 0.025 | 0.015 | -0.003 | 0 | 0.006 | 0.019 | 0.075 | -0.022
DNAJC1 (UniProt Q96KC8) | -0.019 | 0.006 | 0.053 | 0.017 | -0.012 | 0.067 | 0.033 | -0.293 (active) | -0.002 | 0.029
DIAPH1 (UniProt H9KV28) | 0.098 | -0.01 | 0.091 | -0.049 | -0.046 | -0.046 | -0.07 | 0.153 | -0.001 | 
CYCS (UniProt P99999) | -0.011 | -0.001 | -0.01 | 0.061 | 0.041 | 0.018 | -0.025 | 0.052 | -0.017 | 0.008
CSNK1G3 (UniProt Q9Y6M4) | -0.004 | -0.053 | -0.028 |  | 0.002 | 0.039 | -0.095 | 0.065 | 0.035 | 0.043
DEF6 (UniProt Q9H4E7) | -0.004 | -0.005 | -0.05 | -0.101 | -0.05 | -0.033 | -0.071 | 0.049 | 0.004 | 0.07
CUX1 isoform 2 (UniProt Q13948) | 0.013 | 0.084 |  | -0.087 | -0.001 | 0.019 | 0.06 | -0.34 | 0.081 | -0.054
COG5 isoform 2 (UniProt Q9UP83) | 0.001 | 0.06 | -0.116 | -0.056 | -0.084 | -0.007 | -0.02 | 0.01 | 0.08 | 0.057
DBF4 (UniProt Q9UBU7) | 0.001 |  | 0.054 | -0.015 |  | 0.001 | -0.003 | -0.245 | -0.004 | 0.001
CSNK2A1, A0A2R8Y4D6 |  | 0.107 |  |  | -0.325 |  |  |  |  | 
CSNK1G3 isoform 4 (UniProt Q9Y6M4) |  | -0.238 |  |  | 0.111 |  |  |  |  | 
CHMP4A (UniProt H0YIN6) |  | 0.049 | -0.012 |  | 0.024 | -0.495 | -0.274 | 0.158 | -0.088 | 0.201
COL12A1 (UniProt Q99715) | 0.239 | 0.178 |  | 0.194 | -0.139 |  |  |  | -0.233 | 0.063
DDAH1 (UniProt O94760) | 0.054 | 0.071 |  | 0.04 | 0.068 | 0.061 | -0.068 | -0.051 | -0.022 | -0.308 (active)
DCTN1 isoform 4 (UniProt Q14203) | 0.07 | 0.089 |  | 0.139 | -0.019 | -0.28 | 0.34 | 0.121 | -0.027 | 0.123
DLGAP5 isoform 3 (UniProt Q15398) |  |  | 0.281 |  |  |  | -0.165 | -0.03 |  | 0.165
DAPK1 isoform 3 (UniProt P53355) | 0.047 | -0.203 |  |  | -0.138 | 0.022 | 0.138 | -0.04 | -0.039 | 0.022

Target | log2 fold change [1] | log2 fold change [2] | log2 fold change [3] | log2 fold change [4] | log2 fold change [5] | log2 fold change [6] | log2 fold change [7] | log2 fold change [8] | log2 fold change [9] | log2 fold change [10]
COPS9 (UniProt Q8WXC6) |  | -0.075 |  |  | 0.062 | -0.197 |  |  |  | 
DESI2 (UniProt Q9BSY9) | 0.064 |  |  | 0.089 |  |  | 0.116 | -0.113 |  | 
CORO7 (UniProt P57737) | -0.143 |  |  | 0.089 |  | -0.025 | 0.321 | 0.165 | 0.137 | 0.166
DALRD3 (UniProt Q5D0E6) | -0.033 | -0.025 |  | -0.095 | -0.041 |  | 0.003 | 0.144 |  | 
CHFR (UniProt Q96EP1) | -0.252 | 0.063 |  | -0.013 | 0.043 | 0.052 |  |  | 0.033 | 0.052
CLIP1 isoform 2 (UniProt P30622) |  | 0.112 | -0.083 | 0.073 | 0.055 | -0.04 | -0.488 | 0.02 | -0.026 | 0.028
DNAJC24 (UniProt Q6P3W2) | 0.141 | -0.038 |  | 0.017 | 0.027 | 0.002 | 0.196 | -0.309 (active) | -0.032 | -0.013
CNK3/IPCEF1 isoform 2 (UniProt G9CGD6) | -0.062 |  |  | 0.056 |  | 0.078 | -1.81 (active) | 0.506 |  | 0.053
DNM2 isoform 4 (UniProt P50570) |  | -0.001 |  | -0.018 | -0.031 | -0.014 | -0.153 | 0.021 | -0.031 | -0.047
CIC (UniProt I3L1Q4) |  |  | -0.169 |  |  |  |  |  |  | 
COL6A3 (UniProt P12111) |  |  | 0.347 |  |  | 0.086 | 0.254 | -0.19 | 0.031 | -0.039
CLIP1, A0A3B3ITA2 | -0.026 |  |  |  |  | -0.015 | -0.515 | 0.634 (active) | -0.021 | 
DHX32 (UniProt Q7L7V1) | 0.173 |  |  | -0.026 |  | -0.106 | 0.137 | 0.003 | -0.011 | 
DHRS13 (UniProt Q6UX07) |  | 0.291 | 0.236 |  | -0.274 | 0.077 |  |  | 0.095 | -0.031
CYP4V2 (UniProt Q6ZWL3) |  | -0.021 | -0.021 |  | 0.05 | -0.12 |  |  | -0.17 | -0.076
CSRP2 (UniProt Q16527) |  |  | 0.078 | 0.052 |  |  | 0.09 | 0.126 | -0.351 (active) | 
CSAD isoform 3 (UniProt Q9Y600) |  |  | 0.456 (active) |  |  | 0.001 |  |  | -0.003 | 
CYP2S1 isoform 2 (UniProt Q96SQ9) | 0.062 | 0.136 |  | 0.119 | 0.038 | 0.063 |  |  | 0.081 | 0.017
CXCL14 (UniProt O95715) | 0.252 |  | 0.079 | 0.189 |  |  |  |  |  | 
CSDE1 isoform 3 (UniProt O75534) |  | -0.014 | 0.05 |  | -0.193 | 0.113 | -0.064 | -0.104 | 0.07 | 
CPLX1 (UniProt O14810) | 0.034 | 0.057 |  | -0.026 | 0.029 | -0.074 |  |  |  | 0.893 (active)
CSNK1A1 isoform 3 (UniProt P48729) |  |  |  |  |  | -0.199 |  |  |  | -0.175
CRLS1 (UniProt Q9UJA2) |  | 0.063 | 0.014 |  | 0.005 | 0.017 | 0.022 | -0.301 | -0.008 | 
DONSON (UniProt Q9NYP3) |  | 0.017 | -0.03 |  | 0.026 | -0.036 | -0.026 | -0.206 | 0.016 | 0.013
DDR1 isoform 5 (UniProt Q08345) |  |  | 0.169 | 0.064 |  | 0.013 | 0.043 | -0.479 (active) | -0.019 | -0.142
DNA2 (UniProt P51530) | -0.094 |  |  | -0.053 |  | 0.051 | 0.03 | 0.022 | 0.073 | 0.008
